Source: PubChem BioAssay (National Center for Advancing Translational Sciences (NCATS))
The full list was thinned out, with hits kept by preference.
Pf Dd2 inh = inhibitors of Plasmodium falciparum Dd2 growth | AID 1347417 | 120,000 compounds, 4.3% hits | Potency, µM (top dose mostly 28.9 µM), most hits filed as inhibitors | P. falciparum Dd2 growth, SYBR Green, 72 h; active = well fitted inhibition curve with a large enough effect; note: nearly all actives have a fitted effect of over 65% in size
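Readout: SYBR Green fluorescence, 485 nm excitation, 535 nm emission, after ~16 h lysis at 37C. Before that, Dd2-infected red cells (2.5% hematocrit) grew 72 h with compound, 29 uM top final concentration.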
Large screens that a line does not name were inactive.

C=CCn1cc2c3c(cccc31)[C@H](CC(C)C)N[C@H](C(=O)NCCN1CCOCC1)C2	none
CCOC(=O)c1cnc2c(ccc3ccccc32)c1Nc1ccccc1O	Pf Dd2 inh 11µM
CN1CCc2nc3sc(C(=O)Nc4ccccc4OC(F)(F)F)c(N)c3cc2C1	none
COc1ccc(/C=C\c2onc(C)c2S(=O)(=O)N2CCC(C(=O)Nc3cccc(OC)c3)CC2)cc1	Pf Dd2 inh 8.91µM
O=C1NCc2ccccc2CC12CCN(Cc1cccc(F)c1)CC2	none
CCC1(C(=O)NCc2ccc(Cl)cc2)CCCCC(=O)N1 (stereo not drawn)	none
CCCOc1cc(C)c2c(c1C)C[C@H](C(C)C(=O)N1CCC(O)CC1)CC2 (stereo partly drawn)	none
COc1ccccc1C(=O)CC1(O)C(=O)N(CC(N)=O)c2ccccc21 (stereo not drawn)	none
Cn1nc2c(c1NC(=O)Cn1nc3c(cc1=O)CCCCC3)CSC2	none
Cc1cc(S(=O)(=O)N2CCCC(Cn3cnc4cccnc43)C2)ccc1Cl (stereo not drawn)	none
Cn1cc(-c2ccc(F)c(Cl)c2)c2nc(CO)cn2c1=O	none
O=C(c1cccc2c1CCN2C(=O)C1CC1)N1CCCCC1	none
COCc1ncc(CN2CCC(Cc3nncn3-c3ccccc3)CC2)cn1	none
CCOc1ccc(Nc2sc(C(=O)c3cccc(OC)c3)c(N)c2S(=O)(=O)c2ccccc2)cc1	none
Cc1ccc(NC(=O)N2CC(N(C)Cc3cccnc3)C2)cc1C	none
Cc1ccc(C(=O)N2CC[C@@H]3CN(S(C)(=O)=O)[C@@H]3C2)c(C)c1	none
COc1cc(=O)n2c(c1C(=O)Nc1ccc(C#N)cc1)CCCC2	none
COc1ccc(CCNC(=O)c2c(Nc3ccccc3C)sc(C(=O)c3ccccc3)c2N)cc1OC	none
COc1ccc(CN2COc3ccc4c(C)cc(=O)oc4c3C2)cc1	Pf Dd2 inh 10µM
O[C@@H]1CN(CC2CC2)CC[C@H]1N1CCN(c2ccccc2F)CC1	none
CCc1nc(-c2c3n(c(=O)n(CC(=O)Nc4ccc(C)cc4C)c2=O)CCCCC3)no1	none
CCOc1ccc2oc(=O)cc(CN3CCN(C(=O)c4ccc(OC)c(OC)c4)CC3)c2c1	none
COc1ccc(-c2nc(CN3CCC(C(=O)NCCCN4CCN(c5ccccc5F)CC4)CC3)c(C)o2)cc1OC	Pf Dd2 inh 10µM
O=C1CC(c2ccccc2)N(C(=O)CNC(=O)c2ccncc2)CCCCCN1 (stereo not drawn)	none
COc1cccc(C(=O)c2sc(Nc3ccc(C)cc3C)c(S(=O)(=O)c3ccccc3)c2N)c1	Pf Dd2 inh 10µM
Cc1ccc2oc(=O)c3cnn(CC(=O)Nc4cccc(C(F)(F)F)c4)c3c2c1	Pf Dd2 inh 1.1µM
CN(Cc1ccccn1)C1CCOc2ccccc21 (stereo not drawn)	none
Cn1nnc(-c2cccc(NC(=O)Cn3nc4c(cc3=O)CCCC4)c2)n1	none
Cc1cc(C)n(CCC(=O)N2CCC(Cc3nc(-c4ccccc4)n[nH]3)CC2)n1	none
CCC(C)NC(=O)N1CC(c2nc(CCOCC3CC3)no2)C1 (stereo not drawn)	none
CCOc1cccc2sc(NC(=O)c3ccc(S(=O)(=O)N4CCCCC4C)cc3)nc12 (stereo not drawn)	none
CC(C)c1ccc(C(=O)N2CCC(Cc3nc(-c4ccc(F)cc4)no3)CC2)cc1	none
O=C(C[C@@H]1CCNC[C@@H]1Cc1cc(COc2ccccc2)on1)NC1CCCCC1	none
O=C(C[C@@H]1O[C@H](CNS(=O)(=O)c2ccc(Cl)cc2)[C@@H](O)[C@H]1O)NC1CC1	none
COC(=O)CNC(=O)c1nc(-c2cccc(C(F)(F)F)c2)c2cnccn12	none
CCOc1cc(C(=O)Nc2ccc3nc(N4CCN(C)CC4)cc(C)c3c2)cc(OCC)c1OCC	Pf Dd2 inh 3.2µM
COc1ccc(NC(=O)N2CC(c3noc(-c4ccccc4)n3)C2)c(C)c1	none
Cc1ncoc1C(=O)N1CCOc2ccc(CCC(N)=O)cc2C1	none
O=C(Nc1ccccc1)O[C@@H]1CO[C@H]2[C@@H]1OC[C@@H]2NC(=O)c1ccc2c(c1)OCO2	none
COCCN1CCC(N2CCN(S(=O)(=O)c3ccc(C)c(F)c3)CC2)C1=O (stereo not drawn)	none
Cc1noc(C)c1[S+](=O)([O-])N1CCC2(COC(=O)N2Cc2ccccc2)C1 (stereo not drawn)	none
COc1cccc(C(=O)N[C@@H]2CN(c3ccccn3)C[C@H]2CN(C)C)c1OC	none
CCCN1C(=O)c2[nH]nc(-c3ccccc3O)c2C1c1ccc(OCc2ccccc2)c(OCC)c1 (stereo not drawn)	Pf Dd2 inh 11.2µM
O=c1n(Cc2cc(F)cc(F)c2)nc2n1CCCCC2	none
CN(C)CCNC(=O)c1ccc(-c2nn(C)c(=O)c3ccccc23)cc1	none
Oc1ccccc1CN(CCN1CCCCC1)CC1CCCN(C2CCCC2)C1 (stereo not drawn)	none
COC(=O)[C@@H]1Cc2ncn(Cc3ccc(OC)cc3)c2CN1Cc1cccc(C#N)c1	Pf Dd2 inh 13µM
N#Cc1cccc(CN2CCC3(Cc4ccccc4CNC3=O)C2)c1 (stereo not drawn)	none
NCCn1cc(C(=O)NCCc2noc(-c3ccccc3)n2)nn1	none
CO[C@H]1[C@H](NC(=O)c2ccc3n[nH]nc3c2)c2ccccc2C12CCNCC2	none
COc1ccc(NC(=O)c2ccc3c(SCC(=O)O)c4c(nc3c2)CCC4)c(OC)c1	none
O=C1NCc2ccccc2CC12CCCN2Cc1cc(O)cc(O)c1 (stereo not drawn)	none
N#Cc1cc(CN2CCCC(C(=O)Nc3cccc(-c4ccc(F)cc4)c3)C2)c[nH]1 (stereo not drawn)	Pf Dd2 inh 10µM
O=C1CC(c2cn[nH]c2C(=O)O)c2c(n[nH]c2-c2cccs2)N1 (stereo not drawn)	none
Cc1cn2cc(C(=O)NCc3cn4c(n3)SCC4)ccc2n1	none
CCc1noc([C@@H]2CC(F)(F)CN2C(=O)c2cc(C)no2)n1	none
COCc1noc([C@@H]2CN(C3CNC3)C[C@H]2C(N)=O)n1	none
CCOCCn1cc(C2CCN(S(=O)(=O)c3c(C)cc(C)cc3C)CC2)c2ccccc21	none
CC(=O)NCCC(=O)N1Cc2ccccc2CC2(CCCN2CCc2ccc(C)cc2)C1 (stereo not drawn)	Pf Dd2 inh 8.91µM
COCC(=O)N(C)Cc1ccccc1C(F)(F)F	none
O=C1NCc2ccccc2CC12CCCCN2Cc1ccc(O)cc1 (stereo not drawn)	none
CN(Cc1ccccc1)C(=O)C[C@@H]1CCNC[C@@H]1Cc1cc(CSc2ccccc2)on1	Pf Dd2 inh 10µM
COC(=O)[C@@H]1Cc2c([nH]c3ccccc23)[C@H]2C[C@@H](NCc3cccs3)C[C@@H](c3ccccc3F)N21	none
COCC(=O)N1CCCC(C(=O)N2CCN(c3ccc(F)cc3)CC2)CCNC(=O)CC1 (stereo not drawn)	none
c1cncc(-c2ccnc(NCCCn3nccc3C3CC3)n2)c1	none
COCc1nc(C2CCCN(C(=O)CC3CCCC3)C2)no1 (stereo not drawn)	none
O=C(c1ccc(-n2cnnn2)cc1O)N1CCCC(CCc2ccc(F)cc2)C1 (stereo not drawn)	Pf Dd2 inh 13µM
CCOC(=O)c1c(C)sc(-c2c(-c3ccc(OC)c(F)c3)[nH]c3c2c(=O)[nH]c(=O)n3C)c1O	none
O=C1NCCCCCCN(C(=O)C2CC2)[C@H]2CCCC[C@@H]12	none
COC(=O)[C@H](Cc1ccc(OC)cc1)NC(=O)[C@H]1CN(C(=O)c2cccnc2)CCN1C(C)=O	none
O=C(CCC1CCN(c2cc(NC3CC3)ncn2)CC1)NCC1CC1	none
CCN1C(=O)c2ccccc2S(=O)c2ccc(C(=O)NCc3ccccc3OC)cc21 (stereo not drawn)	none
CNC(=O)[C@@H](C1CC1)N1CCC[C@H]1C(=O)NCc1ccccn1	none
O=C(O)CCCC(=O)N1Cc2ccccc2CC2(CCCN(CC3CCCCC3)C2)C1 (stereo not drawn)	none
Cc1ccc(CNC(=O)c2cnn(-c3ccc(F)cc3F)c2C2CCN(C(=O)OC(C)(C)C)CC2)cc1	Pf Dd2 inh 11µM
COCCNC(=O)[C@@H]1C[C@@H](O)CN1C1CCN(C(=O)c2ccc3ncccc3c2)CC1	none
O=C(CCC1CCCN(C(=O)c2ccc3c(c2)OCO3)C1)NCc1ccccc1Cl (stereo not drawn)	none
O=C(C[C@H]1NC(=O)c2ccccc2NC1=O)Nc1ccncc1	none
CCCCNC(=O)C1CCN(Cc2nc(-c3ccc(OC)c(OC)c3)oc2C)CC1	none
Cn1cc(C#N)cc1C(=O)N1C[C@H](CO)C[C@H](CN2CCOCC2)C1	none
